Source: ChEMBL document CHEMBL4808148, “HDAC6 screening dataset using tau-based substrate in an enzymatic assay yields selective inhibitors and activators” (2021)
Out of some 5,600 compounds screened, about 150 (2.7%) showed an effect of 50% or more. This is one part of a sample in which strong results are shown more often than they occur.

Assays:
[1] = target: T1, Protein deacetylase HDAC6 (Homo sapiens) (UniProt Q9UBN7); conditions: at 10 µM
T1 sequence (whole entry): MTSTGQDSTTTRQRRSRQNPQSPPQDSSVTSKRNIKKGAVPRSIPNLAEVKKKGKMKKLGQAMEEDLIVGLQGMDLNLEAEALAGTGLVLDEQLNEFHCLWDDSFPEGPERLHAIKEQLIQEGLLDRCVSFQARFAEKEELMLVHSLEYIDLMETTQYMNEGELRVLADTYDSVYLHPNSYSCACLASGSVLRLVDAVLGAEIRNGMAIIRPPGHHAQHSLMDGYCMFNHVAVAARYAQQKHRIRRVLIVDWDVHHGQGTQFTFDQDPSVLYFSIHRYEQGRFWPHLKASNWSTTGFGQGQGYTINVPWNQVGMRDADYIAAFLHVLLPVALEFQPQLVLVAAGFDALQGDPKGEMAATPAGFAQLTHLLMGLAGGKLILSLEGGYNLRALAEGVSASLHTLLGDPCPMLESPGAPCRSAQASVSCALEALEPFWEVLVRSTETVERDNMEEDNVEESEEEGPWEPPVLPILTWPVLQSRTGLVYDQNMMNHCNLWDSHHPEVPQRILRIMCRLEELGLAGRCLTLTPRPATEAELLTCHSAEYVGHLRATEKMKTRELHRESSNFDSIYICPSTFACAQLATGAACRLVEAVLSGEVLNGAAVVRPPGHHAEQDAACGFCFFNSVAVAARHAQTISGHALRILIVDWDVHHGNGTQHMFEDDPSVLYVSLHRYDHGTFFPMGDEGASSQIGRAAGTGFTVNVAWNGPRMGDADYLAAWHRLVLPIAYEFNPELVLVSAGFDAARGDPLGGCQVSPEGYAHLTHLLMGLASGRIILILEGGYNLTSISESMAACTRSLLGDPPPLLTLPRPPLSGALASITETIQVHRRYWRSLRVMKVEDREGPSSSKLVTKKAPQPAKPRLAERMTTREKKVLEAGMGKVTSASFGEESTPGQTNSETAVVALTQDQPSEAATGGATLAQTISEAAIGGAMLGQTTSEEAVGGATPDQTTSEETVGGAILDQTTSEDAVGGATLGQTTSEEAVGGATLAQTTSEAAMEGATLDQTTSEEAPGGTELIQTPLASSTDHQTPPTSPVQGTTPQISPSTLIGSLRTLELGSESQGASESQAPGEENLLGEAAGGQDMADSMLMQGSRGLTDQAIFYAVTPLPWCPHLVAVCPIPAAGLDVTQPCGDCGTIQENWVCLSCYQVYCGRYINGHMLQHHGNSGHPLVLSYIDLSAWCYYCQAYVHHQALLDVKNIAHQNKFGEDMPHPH

[2] = target: Protein deacetylase HDAC6 (Homo sapiens) (UniProt Q9UBN7); conditions: at 10 µM; remark: listed apart in the source

Row | Molecule | inhibition [1] [%] | inhibition [2] [%]
1 | COc1cccc(-c2ccc(NC(=O)C3=C(C(=O)O)CCC3)c(F)c2)c1 | 94 | 
2 | O=C(O)c1ccc2nc(-c3cc(Cl)cc(Cl)c3)oc2c1 | 99.2 | 
3 | CC(=O)Nc1ccc(CC(=O)O)cc1 | -5.64 | 
4 | O=Cc1ccc(CO)o1 | -2.99 | 
5 | O=C(O)c1cc(N2N=C(C(F)(F)F)/C(=C/c3ccc(-c4ccccc4)o3)C2=O)ccc1Cl | -1.26 | 
6 | NC(=O)c1cccnc1 | 9.25 | 
7 | CC(C)Oc1ccc(Cc2ccc(NC3=NCCN3)cc2)cc1 | 18.9 | 
8 | BIS(MALTOLATO)OXOVANADIUM(IV), CHEMBL286447 |  | 1.5
9 | O=C1NC(=O)/C(=C/c2ccc3c(c2)OC(F)(F)O3)S1 | -1.91 | 
10 | O=C(Nc1cccc2c(=O)cc(-c3nnn[nH]3)oc12)c1ccc(OCCCCc2ccccc2)cc1 | 2.83 | 
11 | N=C(N)Nc1ccc(Cl)cc1 | 0.23 | 
12 | N[C@H]1C[C@@H]1c1ccc(-c2cccc(O)c2)cc1 | 51.4 | 
13 | O=C(O)[C@H](Cc1c[nH]c2ccccc12)N1C(=O)c2ccccc2C1=O | 3.67 | 
14 | FC(F)(F)c1cccc(-c2noc(-c3cc(-c4ccccc4)c(C(F)(F)F)s3)n2)c1 | -4.64 | 
15 | C#Cc1cccc(Nc2ncnc3cc(OC)c(OCCCCCCC(=O)NO)cc23)c1 | 94.6 | 
16 | NS(=O)(=O)c1nn2cc(-c3ccccc3)nc2s1 | 82 | 
17 | C[C@H](NC(=O)/C(C#N)=C/c1ccc(O)c(O)c1)c1ccccc1 | 20.7 | 
18 | COc1ccc(/C=C\c2cc(OC)c(OC)c(OC)c2)cc1O | -2.33 | 
19 | CC(=O)N[C@H]1[C@H]([C@H](O)[C@H](O)CO)O[C@](O)(C(=O)O)C[C@@H]1O | -7.16 | 
20 | Cn1nc(-c2ccc(C(F)(F)F)cc2)nc2c(=O)n(C)c(=O)nc1-2 | 82.8 | 
21 | CC(C)[C@@H](N)C(=O)O | 1.7 | 
22 | COc1ccccc1N1CCN(CC(O)COc2cc(OC)c(OC)c(OC)c2)CC1 (centres undefined) | -4.5 | 
23 | CCCCc1nc2cc(/C=C/C(=O)NO)ccc2n1CCN(CC)CC | 97.3 | 
24 | O=C(NO)c1ccc2[nH]c(=O)c(CCCc3ccccc3)nc2c1 | 97.8 | 
25 | CCOc1ccc2nc(S(N)(=O)=O)sc2c1 | 1.88 | 

Row | Molecule | inhibition [1] [%] | inhibition [2] [%]
26 | O=C1c2ccccc2C(=O)C1c1ccc(Cl)cc1 | -0.61 | 
27 | COC(=O)Nc1nc2cc(C(=O)c3ccccc3)ccc2[nH]1 | 6.52 | 
28 | c1ccc(NCc2ccc(CNc3ccccn3)cc2)nc1 | 91.6 | 
29 | O=C(c1cc(C2CC2)on1)N(C1CCCCC1)C1CCCCC1 | 9.33 | 
30 | CCCc1c(OCCCOc2ccc(OCC(=O)O)cc2)ccc(CC=O)c1O | -1.53 | 
31 | c1ccc2c(c1)-c1nc-2nc2[nH]c(nc3nc(nc4[nH]c(n1)c1ccccc41)-c1ccccc1-3)c1ccccc21 | -0.22 | 
32 | O=c1c(O)c(-c2ccc(O)cc2)oc2cc(O)cc(O)c12 | 47.1 | 
33 | Cc1cc(-c2nc(-c3ccc(OC(F)(F)F)cc3)no2)nn1Cc1ccnc(N2CCN(C3CC3)CC2)c1 | -4.46 | 
34 | CCCCCCCCCCCCCCCC(=O)N[C@@H](CCC(=O)NCCCC[C@H](NC(=O)[C@H](C)NC(=O)[C@H](C)NC(=O)[C@H](CCC(N)=O)NC(=O)CNC(=O)[C@H](CCC(=O)O)NC(=O)[C@H](CC(C)C)NC(=O)[C@H](Cc1ccc(O)cc1)NC(=O)[C@H](CO)NC(=O)[C@H](CO)NC(=O)[C@@H](NC(=O)[C@H](CC(=O)O)NC(=O)[C@H](CO)NC(=O)[C@@H](NC(=O)[C@H](Cc1ccccc1)NC(=O)[C@@H](NC(=O)CNC(=O)[C@H](CCC(=O)O)NC(=O)[C@H](C)NC(=O)[C@@H](N)Cc1cnc[nH]1)[C@@H](C)O)[C@@H](C)O)C(C)C)C(=O)N[C@@H](CCC(=O)O)C(=O)N[C@@H](Cc1ccccc1)C(=O)N[C@H](C(=O)N[C@@H](C)C(=O)N[C@@H](Cc1c[nH]c2ccccc12)C(=O)N[C@@H](CC(C)C)C(=O)N[C@H](C(=O)N[C@@H](CCCNC(=N)N)C(=O)NCC(=O)N[C@@H](CCCNC(=N)N)C(=O)NCC(=O)O)C(C)C)[C@@H](C)CC)C(=O)O | -0.77 | 
35 | CC1=NN(c2ccccc2)C(=O)C1 | -3.47 | 
36 | O=C(O)c1ccccc1 | 3.92 | 
37 | Cc1cc(O)c2c(c1)C(=O)c1cccc(O)c1C2=O | 6.5 | 
38 | Clc1cccc(C(c2ccc3[nH]cnc3c2)n2ccnc2)c1 (centres undefined) | 0.23 | 
39 | N#C/C(=C\c1ccc(O)c(O)c1)C(=O)NCCCc1ccccc1 | 17.5 | 
40 | Cc1c(-c2ccc(-c3ccccc3F)cc2)nc2ccc(F)cc2c1C(=O)O | -2.53 | 
41 | O=C(O)c1cc(=O)c2ccccc2o1 | 10.2 | 
42 | CCN(CCNC(=O)Nc1ccccc1Br)c1cccc(C)c1 | -8.23 | 
43 | Cc1cccc(-c2n[nH]cc2-c2ccc3ncccc3n2)n1 | -0.98 | 
44 | C[C@H](NC(=O)Cc1cc(F)cc(F)c1)C(=O)N[C@H](C(=O)OC(C)(C)C)c1ccccc1 | -6.8 | 
45 | CS(=O)(=O)c1ccc(Oc2cc(F)cc(C#N)c2)c2c1[C@H](O)C(F)(F)C2 | -4.01 | 
46 | COc1cc2ncc(-c3ccccc3)nc2cc1OC | 97.5 | 
47 | O=C1Nc2cc(Br)ccc2/C1=C1/Nc2ccccc2/C1=N\O | 2.55 | 
48 | O=C(Nc1ccncc1)c1cc([N+](=O)[O-])ccc1Cl | -9.26 | 
49 | CC(C)(C)c1ccc(S(=O)(=O)Nc2ccc(Cl)cc2C(=O)c2cc[n+]([O-])cc2)cc1 | -2.23 | 
